Compound activity deposited in PubChem BioAssay by National Center for Advancing Translational Sciences (NCATS).
HT1080-NT tox – kills 2HG-producing HT-1080-NT fibrosarcoma cells; HT-1080-NT fibrosarcoma viability, CellTiter-Glo ATP luminescence, 48 h; AID 686970; Potency, µM (titrated, usually from 46.1 µM), actives largely listed as cytotoxic; 1.6% of 360,000 active;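 further: NT is the 2HG producing partner of a matched IDH1 knockdown line; nearly all actives have a fitted effect of over 55% in size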
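Fibrosarcoma NT cells, 750 per well in 5% FBS RPMI, were exposed to compound for 48 hours. Viability: CellTiter-Glo luminescence.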
SW480 rerep – induces DNA re-replication in SW480 colon adenocarcinoma cells. SW480 DNA re-replication, Hoechst DNA content imaging, 48 h. Potency, µM (titrated, usually from 46.1 µM), most hits filed as activators. 1.8% of 340,000 active. AID 624297; further: nearly all actives have a fitted effect of over 55% in size
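250 cells/well; 23 nL cpd via pin tool; 48 hr, 37 C, 5% CO2; Hoechst 40 min; imager read of total nuclear intensity, ex 405/em 500-530 nm.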
MCF10A rerep – induces DNA re-replication in MCF 10a normal breast cells; Potency, µM (highest dose often 46.1 µM), actives largely listed as activators; 2.9% of 350,000 active; MCF 10A DNA re-replication, Hoechst nuclear intensity, 48 h; AID 624296; further: nearly all actives have a fitted effect of over 50% in size
HT1080 IDH1KD tx – toxicity to HT-1080 IDH1 knockdown cells (counter line); 2% of 360,000 active; HT-1080 IDH1 knockdown viability, ATP luminescence, 48 h; Potency, µM (top dose mostly 46.1 µM), usual class: cytotoxic
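Using the IDH1-knockdown HT-1080 line run in the same batch and compound series as the NT line, viability after 48 h at 37 °C was determined by CellTiter-Glo luminescence and expressed as % activity.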
KB-3-1 tox – KB-3-1 parental cell cytotoxicity | KB-3-1 viability, CellTiter-Glo ATP luminescence, 72 h | AID 1347075 | Potency, µM (series often up to 46.1 µM), most hits filed as cytotoxic | 1.4% of 400,000 active; further: nearly all actives have a fitted effect of over 60% in size
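Parental KB-3-1 adenocarcinoma cells in phenol-red-free DMEM with 10% FBS were pin-treated with compounds at several concentrations, incubated 72 h at 37 °C, and viability read by CellTiter-Glo luminescence; concentration-effect curves were fitted after normalization.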
KB-V1 MDR tox – kills drug-selected multidrug resistant KB-V1 cells | Potency, µM (top dose mostly 46.1 µM), most hits filed as cytotoxic | AID 1347076 | KB-V1 MDR cells viability, CellTiter-Glo, 72 h | 3.4% of 400,000 active; further: nearly all actives have a fitted effect of over 60% in size
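KB-V1, DMEM (no phenol red) + 10% FBS; cpd pin-transferred, titration series; 72 h, 37 degrees C; CellTiter-Glo, luminescence. Data normalized, curve-fit.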
Hits are given with their value; 0 = inactive; ? = inconclusive; - = no result shown; [ ] = dose if it differs, or a comment. Rows were chosen to be rich in hits. Some 8% of all compounds tested hit in one or more screens of this group. The call rests on the fitted dose curve; in most records, active means well fitted curve in the direction sought with a large enough effect; inconclusive means small, poorly fitted or top-dose-only effect, or another doubt; inactive means no such curve, though single readings can be large; an effect the other way counts as inactive or inconclusive.

SMILES | HT1080-NT tox | SW480 rerep | MCF10A rerep | HT1080 IDH1KD tx | KB-3-1 tox | KB-V1 MDR tox
O=C(NCCc1cccc(Cl)c1)c1ccc(Cl)c([N+](=O)[O-])c1 | ? | 0 | 0 | 0 | 0 | 0
Oc1ccc(-c2nc3ccccn3c2NCc2ccc3c(c2)OCO3)cc1 | 0 | 0 | 0 | 0 | 0 | ?
O=C1C2C3C=CC(C3)C2C(=O)N1c1ccc(N2CCN(c3ccccn3)CC2)c([N+](=O)[O-])c1 (stereo not given) | ? | ? | ? | 0 | 0 | 10µM
Cc1ccc(C(=O)N/N=C/c2ccc(-c3cccc(C(F)(F)F)c3)o2)cn1 | ? | 7.3µM | 9.2µM | 2.1µM | 6.5µM | 8.2µM
Cc1ccc(-n2c(=O)c3c(cnn3C)n(Cc3ccccc3F)c2=O)cc1 | - | - | - | - | 0 | 0
CCOC(=O)c1ccc(NS(=O)(=O)c2ccc(SC)cc2)cc1 | 0 | 0 | 23.1µM | 0 | 0 | 23.1µM
Cc1cccc(-c2nc(C(N)=O)c3c(n2)n(-c2ccc4c(c2)OCO4)c(=O)n3C)c1 | - | - | - | - | 0 | 0
Clc1ccc(/C=C/c2ccnc3ccccc23)cc1 | - | - | - | - | 0 | 0
CN(c1ccccc1)S(=O)(=O)c1ccc(Cl)nc1 | 0 | 0 | 0 | 0 | 0 | 0
O=C(NCCc1cn2ccccc2n1)c1cc(COc2ccc3ncccc3c2)on1 | 0 | 0 | ? | 0 | ? | 8.2µM
Cc1ccc(-c2ccc(/C=N/NC(N)=S)o2)cc1 | 0 | 0 | ? | 0 | 0 | ?
COc1ccc(CCN(C(=S)Nc2ccccc2)C2CC(=O)N(c3ccccc3)C2=O)cc1 (stereo not given) | 0 | 0 | 0 | 0 | 0 | 0
O=C(c1ccc2ccccc2n1)N1CCN(Cc2c(F)cccc2Cl)CC1 | 0 | 0 | ? | 0 | 0 | 0
Cc1ccc(N(CC(=O)NCCc2ccccc2)S(=O)(=O)N(C)C)cc1 | - | - | - | - | 0 | 0
CC1=C(C(=O)OCc2ccc3c(c2)OCO3)C(c2ccccc2)NC(=O)N1 (stereo not given) | ? | 0 | 0 | ? | 23µM | 12µM
Cc1ccccc1-c1nc(CN2CCC(C(=O)NCCCN3CCOCC3)CC2)c(C)o1 | 10µM | 0 | 0 | 0 | 0 | 0
CSc1cccc(NC(=O)C2CC(=O)N(Cc3ccccc3)C2)c1 (stereo not given) | 0 | 0 | 0 | 0 | 0 | 0
O=C(c1ccc(Cn2c(=S)[nH]c3ccc(Br)cc3c2=O)cc1)N1CCN(C2CCCCC2)CC1 | 0 | ? | ? | 0 | ? | 18µM
CCCN1C(=O)C(=O)c2cc(Cl)ccc21 | 15µM | 16µM | 21µM | 15µM | 0 | 0
CCOC(=O)Nc1ccc2c(c1)N(C(=O)N1CCN(C)CC1)c1ccccc1S2 | 0 | 0 | 0[0.0737 µM] | 0 | 0 | 0
Cc1ccc(S(=O)(=O)N2CCOCC2)cc1NC(=O)CNCc1ccccc1Cl | 0 | 5.2µM | ? | 0 | 0 | 0
O=C(Nc1cccc(C(F)(F)F)c1)c1cccnc1N1CCOCC1 | 0 | 0.731µM | 0 | 0 | 0 | 0
c1ccc2c(N3CCCCC3)nc(N3CCCCC3)nc2c1 | 0 | 0 | 0 | 0 | ? | ?
CCC(C)N1C(=O)N(c2cccc(Cl)c2)C(C)(O)CC1(C)C (stereo not given) | 0 | 0 | 0 | 0 | 0 | 0
COc1ccc(CNc2ncnc3cc(Cl)ccc23)cc1 | 0 | 0 | 0 | 0 | ? | 21µM
SMILES | HT1080-NT tox | SW480 rerep | MCF10A rerep | HT1080 IDH1KD tx | KB-3-1 tox | KB-V1 MDR tox
COc1ccc(C(=O)Nc2nnc(S(=O)(=O)N3CCCc4ccccc43)s2)cc1 | - | - | - | - | 0 | 0
COc1ccccc1Nc1nnc(SCc2nnc(-c3cc(OC)c(OC)c(OC)c3)o2)s1 | 0 | ? | 20.6µM | 0 | 0 | ?
CO/N=C/C(=N\Nc1ccc(OC)cc1)C(=O)c1ccc(F)cc1 | 0 | 0 | ? | ? | 0 | 0
COCCN(Cc1nnc(-c2cccs2)o1)C(=O)c1cccc(S(=O)(=O)N2CCOCC2)c1 | 0 | 0 | 0 | 0 | 0 | 0
c1ccc2[nH]c(-c3ccc4c(c3)OCO4)nc2c1 | 26µM | ? | 0 | 26µM | ? | 13µM
CC(C)c1cc(C(=O)Nc2ccc3c(c2)OCO3)no1 | 0 | 0 | 0 | 0 | 0 | 0
CN(C)c1cc2c3ccccc3ccc2c2ccccc12 | - | - | - | - | 0 | 0
